hcDAF12 agonist = activators of H. contortus DAF-12 nuclear receptor. HEK293 hcDAF-12 lit1-tk-luc reporter, luminescence; 0% DMSO, 100% Δ7-dafachronic acid. activation, % at 6.8 µM. hit rate 1.4% among 370,000. AID 652067;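 active means activation above the mean of all tested compounds plus 3 SD, cut at about 5.5% in these data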;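 further: 100% = response to 3 µM Δ7-dafachronic acid high control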
hgDAF12 agonist = agonists of H. glycines DAF-12 nuclear receptor; HEK293 GAL4-hgDAF12 UAS-luciferase reporter, agonist luminescence; normalized to butyrate control; activation, % at 6.8 µM; hit rate 1.8% among 370,000; AID 687014;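 active means activation above a cutoff set at the mean of all screened compounds plus 3 SD, cut at about 10% in these data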;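 further: 0% = DMSO wells and 100% = sodium butyrate wells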
DAX1 inh-1 = inhibitors of DAX1 repression of SF-1 activated StAR promoter; HEK293T StAR-luciferase reporter, SF-1/DAX-1 repression relief; hit rate 1.1% among 370,000; inhibition, % at 6.8 µM;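 active means inhibition above the mean over all tested compounds plus 3 SD, cut at about 3.6% in these data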;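 further: 0% = DAX-1 cells with DMSO and 100% = cells lacking DAX-1 with DMSO; higher inhibition means more luminescence from relief of DAX-1 repression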
ssDAF-12 act = activators of S. stercoralis DAF-12 nuclear receptor. HEK293 ssDAF-12/GRIP1 lit1-tk-luc reporter, luminescence; % of 3 µM dafachronic acid response. activation, % at 6.8 µM. hit rate 1% among 370,000;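 active means activation above the mean over all tested compounds plus 3 SD, cut at about 0.9% in these data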;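 further: 0% = DMSO-only wells and 100% = 3 µM delta7-dafachronic acid wells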
DAX1 inh-2 = inhibitors of human orphan nuclear receptor DAX1 (NR0B1) | HEK293 Gal4-DAX1 luciferase reporter, luminescence | AID 504766 | P51843 | inhibition, % at 6.75 µM | hit rate 0.99% among 340,000;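 active means inhibition above the mean over all tested compounds plus 3 SD, cut at about 4.2% in these data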;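 further: 0% = DAX1-transfected cells with DMSO and 100% = empty-vector control cells with DMSO; inhibition shows as a rise in luminescence from relieved DAX1 repression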
Target sequence (P51843 207-470 limits assumed): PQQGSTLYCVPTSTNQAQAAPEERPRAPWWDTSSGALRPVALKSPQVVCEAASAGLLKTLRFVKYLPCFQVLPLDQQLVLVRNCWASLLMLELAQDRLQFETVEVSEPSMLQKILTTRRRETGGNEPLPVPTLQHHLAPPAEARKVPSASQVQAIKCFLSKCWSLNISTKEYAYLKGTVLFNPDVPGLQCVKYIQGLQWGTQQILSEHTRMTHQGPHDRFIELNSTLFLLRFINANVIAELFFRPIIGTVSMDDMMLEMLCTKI
GAA850 FXN act = activators of GAA850 frataxin (FXN) promoter; HEK293 lucGAA850 FXN promoter luciferase reporter, 24 h; percent of 10 µM SAHA response; activation, % at 6 µM; hit rate 0.56% among 360,000; AID 540364;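 active means activation above the average of all compounds screened plus 3 SD, cutoff fixed separately per campaign, cut at about 7.5% in these data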;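 further: 0% = DMSO wells and 100% = 10 µM SAHA wells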
Active calls of the source: *. In the library only some 4.5% were active in any assay of this set; here they are far more common.

How did O=C(Cc1ccccc1)N1CCc2ccccc21 do in these assays?
hcDAF12 agonist: 0; hgDAF12 agonist: 1; DAX1 inh-1: -1; ssDAF-12 act: -2; DAX1 inh-2: 0; GAA850 FXN act: 4

How did Cc1cccc(Cl)c1-n1nnnc1C1(C)CSCC(=O)N1Cc1ccc(F)cc1 (stereo not drawn) do in these assays?
hcDAF12 agonist: 0; hgDAF12 agonist: -2; DAX1 inh-1: -1; ssDAF-12 act: -1

How did COc1ccccc1C(=O)Nc1nnc(SCC(=O)NCc2ccco2)s1 do in these assays?
DAX1 inh-2: 0; GAA850 FXN act: 2

What do the screens show for `COc1ccc(C(=O)Nc2ccc3cn[nH]c3c2)c(OC)c1`?
hcDAF12 agonist: 1; hgDAF12 agonist: -2; DAX1 inh-1: 1; ssDAF-12 act: 0.9*; DAX1 inh-2: 2; GAA850 FXN act: 3

How did CN(C(=O)c1cc2sccc2n1C)C1CCCCC1 do in these assays?
hcDAF12 agonist: 3; hgDAF12 agonist: 12*; DAX1 inh-1: 1; ssDAF-12 act: -1; DAX1 inh-2: 1; GAA850 FXN act: 5

Results for NC1=[N+](Cc2ccccc2)C[C@H]2C(=C3CCCC[C@H]3n3c(=O)n(-c4ccccc4)c(=O)n32)N1 ?
hcDAF12 agonist: -1; hgDAF12 agonist: 0; DAX1 inh-1: -2; ssDAF-12 act: -1

What do the screens show for `O=C(NC(=S)N1CCCc2ccccc21)c1ccc([N+](=O)[O-])cc1`?
hcDAF12 agonist: 5.6*; hgDAF12 agonist: 1; DAX1 inh-1: 0; ssDAF-12 act: 0; DAX1 inh-2: -1; GAA850 FXN act: -1

How did COCC(=O)N1CC[C@H]2[C@@H]1c1cc(-c3cccc(OC)c3)ccc1N(C)[C@H]2CO do in these assays?
hcDAF12 agonist: -2; hgDAF12 agonist: -3; DAX1 inh-1: -1; ssDAF-12 act: -2

What do the screens show for `O=C(c1ccco1)N1CCN(C(=O)c2cc(-c3ccccn3)nc3ccccc23)CC1`?
hcDAF12 agonist: -1; hgDAF12 agonist: 1; DAX1 inh-1: 0; ssDAF-12 act: -1; DAX1 inh-2: -1; GAA850 FXN act: 2

Results for CCCOc1ccccc1/C=C(\C#N)C(=O)Nc1cccnc1 ?
hcDAF12 agonist: 0; hgDAF12 agonist: 4; DAX1 inh-1: 0; ssDAF-12 act: -1; DAX1 inh-2: 5.0*; GAA850 FXN act: 3

What do the screens show for `Cc1c(CC(=O)O)c(=O)oc2c(C)c(OCc3nn[nH]n3)ccc12`?
hcDAF12 agonist: 0; hgDAF12 agonist: -2; DAX1 inh-1: 0; ssDAF-12 act: -1; DAX1 inh-2: 0; GAA850 FXN act: 1

How did CCCn1c2ccccc2c2cnn(CC(=O)NCCCOC)c(=O)c21 do in these assays?
hcDAF12 agonist: -2; hgDAF12 agonist: -2; DAX1 inh-1: 1; ssDAF-12 act: -1; DAX1 inh-2: 0; GAA850 FXN act: -1

Results for COc1cccc(/C=C/C(=O)OCC(=O)Nc2ccc3c(c2)OCO3)c1 ?
hcDAF12 agonist: 0; hgDAF12 agonist: 1; DAX1 inh-1: 0; ssDAF-12 act: -1; DAX1 inh-2: 6.4*; GAA850 FXN act: 3

Results for O=C(c1ccco1)N1CCN(C(=O)c2cc(Cl)nc3ccccc23)CC1 ?
hcDAF12 agonist: 2; hgDAF12 agonist: 1; DAX1 inh-1: 0; ssDAF-12 act: 1.2*; DAX1 inh-2: 0; GAA850 FXN act: -3

Results for CCOc1ccccc1C(=O)Nc1ccc(S(=O)(=O)Nc2nccc(C)n2)cc1 ?
hcDAF12 agonist: 6.2*; hgDAF12 agonist: -2; DAX1 inh-1: 0; ssDAF-12 act: 0; DAX1 inh-2: 0; GAA850 FXN act: 3

What do the screens show for `O=C(N/N=C1\CCCc2oc(C(=O)O)cc21)c1ccccc1`?
hcDAF12 agonist: 2; hgDAF12 agonist: 11*; DAX1 inh-1: 1; ssDAF-12 act: 1.7*; DAX1 inh-2: 0; GAA850 FXN act: 4

Results for O=C(NC1CCC1)c1ccc(C#CC2CC2)c[n+]1[O-] ?
hcDAF12 agonist: -1; hgDAF12 agonist: 11*; DAX1 inh-1: 2; ssDAF-12 act: 0

How did [C-]#[N+][C@]12C(=O)[C@H](C=C(Cl)[C@@]1(C)C=C)C(C)(C)[C@H]1C(=O)N(C)c3cccc2c31 do in these assays?
hcDAF12 agonist: -2; hgDAF12 agonist: -4; DAX1 inh-1: -2; ssDAF-12 act: -2

Results for O=c1c(-c2ccccc2)nc2ccccc2n1C(c1ccccn1)c1nc2ccccc2[nH]1 (stereo not drawn) ?
hcDAF12 agonist: -1; hgDAF12 agonist: 0; DAX1 inh-1: 2; ssDAF-12 act: -1

How did O=C(CCc1ccccc1)N[C@H]1[C@@H](OC(=O)C2CC2)CCC[C@@]12C(=O)N(Cc1ccccc1)c1ccccc12 do in these assays?
hcDAF12 agonist: -2; hgDAF12 agonist: -4; DAX1 inh-1: -1; ssDAF-12 act: -1

How did Cc1noc(/C=C/N(C)C)c1S(=O)(=O)N1CCCC(C(=O)N2CCc3ccccc32)C1 (stereo not drawn) do in these assays?
hcDAF12 agonist: 2; hgDAF12 agonist: 0; DAX1 inh-1: 0; ssDAF-12 act: -1; DAX1 inh-2: 0; GAA850 FXN act: -2

What do the screens show for `O=C(O)Cn1c(SCc2cccc3ccccc23)nc2ccccc21`?
hcDAF12 agonist: 6.1*; hgDAF12 agonist: 1; DAX1 inh-1: 0; ssDAF-12 act: 0; DAX1 inh-2: 0; GAA850 FXN act: 0

What do the screens show for `COC(=O)[C@]12C[C@H](CC(=O)NCCCN3CCCC3=O)C(=O)N(Cc3cccc4ccccc34)C1=C[C@H](C1CCCC1)O[C@@H]2C`?
hcDAF12 agonist: -2; hgDAF12 agonist: -2; DAX1 inh-1: -1; ssDAF-12 act: -1

Results for CC(C)Cc1nnc(NC(=O)C2=COCCO2)s1 ?
hcDAF12 agonist: 2; hgDAF12 agonist: 7; DAX1 inh-1: 3.8*; ssDAF-12 act: -1; DAX1 inh-2: 2; GAA850 FXN act: 0

How did COC(=O)[C@]12CCCCC=C1N(Cc1ccc(OC)cc1)C(=O)[C@@H]2CC(=O)N1CCCC1 do in these assays?
hcDAF12 agonist: -1; hgDAF12 agonist: -3; DAX1 inh-1: -1; ssDAF-12 act: -2

How did CC(=O)CC[C@H]1CC[C@]2(CCCN(Cc3nccn3C)C2)O1 do in these assays?
hcDAF12 agonist: 0; hgDAF12 agonist: -3; DAX1 inh-1: 1; ssDAF-12 act: -1

What do the screens show for `CCOC(=O)Nc1ccc2c(c1)[C@@]1(CC(=O)N(CC(C)C)C1c1ccccc1)C(=O)N2C` (stereo partly drawn)?
hcDAF12 agonist: -1; hgDAF12 agonist: 1; DAX1 inh-1: 1; ssDAF-12 act: -1

What do the screens show for `C[C@H](CO)N1C[C@H](C)[C@@H](CN(C)C(=O)Nc2cccc(Oc3ccccn3)c2)OCc2cn(nn2)CCCC1=O`?
hcDAF12 agonist: -1; hgDAF12 agonist: 1; DAX1 inh-1: 2; ssDAF-12 act: -1
